Assay results: PubChem BioAssay AID504434 (National Center for Advancing Translational Sciences (NCATS), 2011)
Records with an inconclusive call do not appear. Active and inactive are the calls of the source. Calls follow the shape of the dose curve; as a rule, active = well fitted curve in the direction sought with a large enough effect; inconclusive = small, poorly fitted or top-dose-only effect, or effect the other way, or another doubt; inactive = no such curve, though single readings can be large or run the other way.

Assay: Secondary Assay for lipid storage modulators: AML12 cell LDSA assay for probe SAR
Details: AML12 lipid droplet accumulation, BODIPY 493/503 imaging, oleate
Text: NIH Molecular Libraries Probe Production Centers Network [MLPCN] NIH Chemical Genomics Center [NCGC] MLPCN Grant: 1 R03 MH085686-01 Assay Submitter (PI): Beller, Mathias; Max-Planck-Institut fur Biophysikalische Chemie NCGC Assay Overview: Storing lipids as a reservoir for energy or the anabolism of elementary metabolites is a common feature of probably all cells and is conserved from bacteria to humans. The universal cellular lipid storage organelle is the so-called lipid storage droplet (LD). Although ubiquitous, LDs share a simple structure composed of a hydrophobic core that harbors the storage lipids, which is shielded by a droplet-specific phospholipid monolayer to which proteins are attached. The current model of LD biogenesis involves an incorporation of the lipid core into the membrane leaflets of the endoplasmic reticulum (ER) followed by a subsequent budding-like maturation of a LD, which ultimately pinches off. […]
NCGC Assay Protocol Summary: The assay was performed with AML12 cells, using an oleic acid feeding protocol similar to the S3 assay. […] Fluorescence was detected by excitation of the fluorophores with a 488-nm laser on an Acumen Explorer (TTP Lab Tech). […] Cells were detected using channel 3 (575-640 nm) with 5-um width and 100-um depth filters. The ratio of the number of objects in PMT channel 2 over the number of objects in PMT channel 3 was also calculated. […]

## CCC/C=C/C/C=C/C=C/C=N/NN=O
  Potency: 499 nM (active)
